Screens from PubChem BioAssay.
Rows were chosen to be rich in hits. Some 1.3% of all compounds tested hit in one or more screens of this group.
GALR2 ag – GALR2 receptor agonists, primary screen, cell-based; activation, % (no concentration beside the values); GALR2-expressing cells, agonist activation read-out; AID 803, 2007; Galanin receptor type 2 (Homo sapiens), O43603; 140,000 compounds, 0.48% hits; in the data active = activation above about 5%, passing the limit was not always enough;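 note: 0% = vehicle buffer wells and 100% = reference agonist at full effect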
GALR2 blocker – GALR2 antagonists in receptor-expressing cells, primary screen. antagonist mode. Galanin receptor type 2 (Homo sapiens), O43603. inhibition, % at 4 µM. AID 828, 2007. 140,000 compounds, 0.39% hits; in the data active = inhibition above about 27%;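 note: cells stimulated with galanin 1-16 at roughly its EC80; 0% = agonist challenge control and 100% = basal control without agonist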
S1P2 antag – human S1P2 receptor antagonists, primary screen, cell-based; Sphingosine 1-phosphate receptor 2 (Homo sapiens), O95136; cell-based S1P2 antagonist assay, inhibition at 5 uM; inhibition, % at 5 µM; 97,000 compounds, 0.21% hits; in the data active = inhibition above about 45%;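 note: CRE beta-lactamase reporter cells expressing human S1P2 stimulated with S1P; 0% = agonist at EC80 alone and 100% = agonist plus reference antagonist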
Target sequence (O95136 whole entry, looked up): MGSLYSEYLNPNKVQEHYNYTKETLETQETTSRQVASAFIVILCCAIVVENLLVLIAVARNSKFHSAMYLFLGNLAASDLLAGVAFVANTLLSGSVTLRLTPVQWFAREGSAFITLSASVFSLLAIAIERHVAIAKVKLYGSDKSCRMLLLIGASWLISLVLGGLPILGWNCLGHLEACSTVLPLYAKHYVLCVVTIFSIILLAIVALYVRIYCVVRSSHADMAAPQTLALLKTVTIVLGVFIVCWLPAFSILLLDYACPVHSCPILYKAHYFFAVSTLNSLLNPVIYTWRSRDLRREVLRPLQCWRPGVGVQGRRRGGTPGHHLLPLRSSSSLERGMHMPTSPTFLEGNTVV
S1P2 agonist – S1P2 receptor agonists, primary screen, cell-based. Sphingosine 1-phosphate receptor 2 (Homo sapiens), O95136. S1P2-expressing cell line, agonist reporter read-out. activation, % at 4.5 µM. 97,000 compounds, 0.46% hits; in the data active = activation above about 16%;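 note: 0% = vehicle low control and 100% = maximal reference agonist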
Phagocyt inh – inhibitors of macrophage phagocytosis, primary screen, imaging, J774A.1 cells, IgG beads; 110,000 compounds, 0.07% hits; J774A.1 macrophage IgG-bead phagocytosis; inhibition, % at 5 µM; AID 1029, 2008;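 active = inhibition above the mean of the plate negative controls plus 5 SD, cut at about 13% in these data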;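 note: phagocytic index as fraction of beads internalized from green versus red external bead signal; plate controls were DMSO negative control for no effect and cytochalasin-D positive control for full effect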
GALR2 ag confirm – GALR2 agonists, retest of hits, confirmation, cell-based | shares compounds with GALR2 ag | GALR2-expressing cells, agonist activation | activation, % at 5.6 µM | 460 compounds, 10% hits | AID 864, 2007; in the data active = activation above about 8.4%;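 note: 0% = buffer-only vehicle wells and 100% = full reference agonist response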
BLA activ ctr – activators of NFAT-driven beta-lactamase reporter, confirmation, counter-screen for GALR2 agonist project, CHO NFAT-bla cells, FRET readout; AID 865, 2007; 460 compounds, 10% hits; shares compounds with GALR2 ag; beta-lactamase FRET activation; activation, % at 5.6 µM;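 active = activation above the screen-wide mean activation plus 3 SD, cut at about 8% in these data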;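 note: 0% = DMSO with PBS wells and 100% = thapsigargin positive control wells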
An asterisk follows results filed as active; x = no result shown.

SMILES	GALR2 ag	GALR2 blocker	S1P2 antag	S1P2 agonist	Phagocyt inh	GALR2 ag confirm	BLA activ ctr
FC(F)(F)c1cc(C(F)(F)F)c2ccc(N3CCN(c4ccc(Cl)cc4)CC3)nc2n1	-2	12	-11	-1	x	x	x
COc1ccccc1CNC(=O)c1cn(C)c(=O)c2cc(OC)c(OC)cc12	-1	-2	-18	12	2	x	x
CC[C@@H](NS(=O)(=O)c1ccc(C)cc1)C(=O)Oc1ccc2c3c(c(=O)oc2c1)CCC3	1	-27	x	x	-8	x	x
O=C(CC1(C(F)(F)F)OCCO1)Nc1ccc2c(c1)OCO2	-3	9	-6	-3	x	x	x
Cc1cccc(N2CCN(C(=O)CCn3c(=S)[nH]c4cc5c(cc4c3=O)OCO5)CC2C)c1 (stereo not given)	-1	-1	13	-2	x	x	x
CCOc1ncccc1C(=O)OCC(=O)Nc1ccc(-c2nc3ccc(C)cc3s2)cc1	11*	-5	x	x	-1	7	-1
Cc1ccc(Nc2cnn(C34CC5CC(CC(CC(=O)O)(C5)C3)C4)c(=O)c2Cl)cc1	11	-8	-1	-2	x	-1	-2
O=C(N/N=C/c1ccc(COc2ccc(Br)cc2)o1)c1ccco1	-1	13	x	x	-2	x	x
O=C(Nc1nccs1)c1cc2c(s1)-c1ccccc1OC2	8	14	-9	4	0	x	x
CCOc1ccc(N=c2oc3cc(O)ccc3cc2C(=O)NCC2CCCO2)cc1 (stereo not given)	7	0	-14	1	1	x	x
COc1ccc(CN2C(=S)NC(C)(C)CC2(C)O)cc1 (stereo not given)	0	1	x	x	-1	x	x
Nc1c(C(=O)NCC2CCCO2)sc(=S)n1-c1ccccc1 (stereo not given)	10	8	-8	-2	-1	-1	-2
O=C(/C=C/c1cccnc1)c1ccc(NC(=O)c2cccc(Br)c2)cc1	-2	-5	8	-4	0	x	x
CCSc1nnc(-c2cccnc2)n1-c1ccc(C)c(Cl)c1	9	-32	-6	-3	-1	0	0
Cc1cc(C)nc(/N=C(\N)N2CCCCCC2)n1	17*	-6	x	x	-1	-1	-3
CCOC(=O)Cc1csc(NC(=O)CSc2ncnc3c2cnn3-c2ccc(OC)cc2)n1	12*	2	-1	-5	3	0	-2
O=C(Cc1cccs1)NNC(=O)c1ccc(F)cc1	-2	5	x	x	-9	x	x
COc1ccc(OC)c(Nc2nc(N)nc(CSc3nnc(N)s3)n2)c1	17*	-4	-30	-10	0	-1	-1
COc1ccc(N=C2S/C(=C\c3ccc(N4CCOCC4)o3)C(=O)N2CCc2c[nH]c3ccccc23)cc1	2	15	48*	-4	x	x	x
Cc1ccc(CNC(=O)CCNC(=O)c2ccco2)cc1	-2	-3	-11	869*	-2	x	x
O=C(NC1CCCCC1)C(c1ccc(Cl)cc1)N1CCC2(CC1)OCCO2 (stereo not given)	11*	-9	0	-2	-5	-1	-3
CN(C)c1ccc(/C=C2/SC(=O)N(CCN=C3NS(=O)(=O)c4ccccc43)C2=O)cc1	13*	8	x	x	-14	5	-2
CCOc1ccc(Nc2nc(Cc3nnc(SCC(=O)NCc4ccco4)n3CC)cs2)cc1	12*	-17	-11	-6	-2	12*	27*
COc1cccc(CN2C(=O)Nc3ccccc3C(=O)N2C(C)(C)C)c1	0	-5	-6	3	0	x	x
CCN(CC)S(=O)(=O)c1ccc(-c2nnc(SCC(C)=O)o2)cc1	10	-8	-14	-6	0	-1	-1
SMILES	GALR2 ag	GALR2 blocker	S1P2 antag	S1P2 agonist	Phagocyt inh	GALR2 ag confirm	BLA activ ctr
CCCN1C(=O)/C(=C/c2ccc(C)o2)SC1=Nc1ccc(OC)cc1	-2	-9	3	-10	x	x	x
Cc1cc(SCC(=O)c2cccs2)n2nc(C)c(-c3ccccc3)c2n1	0	-14	x	x	-10	x	x
CCCCN1C(=O)C(O)=C(C(C)=O)C1c1ccccc1 (stereo not given)	172*	-13	3	-5	-1	-1	-3
Nn1c(COc2ccc(Cl)cc2)nc2ccccc2c1=O	1	-5	x	x	-4	x	x
c1coc(CN(Cc2ccco2)c2ncnc3c2oc2ccccc23)c1	9	8	-24	-2	x	0	-2
Cc1cccc2c1-c1sc(C(=O)Nc3nccs3)cc1CO2	89*	5	-12	24*	0	11*	24*
C(=C\c1ccco1)/C1=NN(c2ccccc2)C(c2ccco2)C1 (stereo not given)	72*	17	x	x	-5	27*	39*
CCCOC(=O)c1[nH]c2c(c1C)C(=O)CC(c1ccc(OC)c(OC)c1)C2 (stereo not given)	5.2*	1	x	x	-1	x	x
c1ccc(C(c2ccccc2)N2CCN(c3nc4ccccc4n4cnnc34)CC2)cc1	0	-1	29	24*	1	x	x
Cc1ccc(NC2=C(Cl)C(=O)OC2OC(=O)c2ccco2)cc1 (stereo not given)	35*	8	-5	-3	-1	-1	-1
COC(=O)c1cc2ccsc2n1CC(=O)Nc1cc(C)cc(C)c1	10	0	-5	-2	x	2	-2
O=C(/C=C/c1ccco1)Nc1cc(Cl)ccc1C(=O)O	12*	-8	x	x	-5	-1	-2
Cc1ccc(-n2ncc3c(N4CCCC4)ncnc32)c(C)c1	-3	-4	1	-1	x	x	x
COc1ccccc1NC(=O)c1ccc(NC(=O)CSc2n[nH]c(N)n2)cc1	0	3	x	x	-9	x	x
CCC(=O)c1cc2c(C)cc(=O)oc2c(C)c1OC(C)=O	1	2	x	x	-1	x	x
Cc1nn(-c2ccccc2)c(Cl)c1/C=N/Nc1nc2ccccc2[nH]1	5.5*	13	x	x	-6	x	x
Cc1cc(C(=O)CN2C(=O)NC(C)(c3cccc(Br)c3)C2=O)c(C)n1Cc1ccco1 (stereo not given)	-1	-4	-11	36*	0	x	x
Cc1cccc(NC(=O)c2ccc(COc3cccc4ccccc34)o2)n1	-1	8	x	x	-1	x	x
Cc1cccc(S(=O)(=O)c2c(N)n(/N=C/c3ccco3)c3nc4ccccc4nc23)c1	54*	0	15	-9	0	0	-1
Cc1ccc(-n2c(COc3c(C)cccc3C)nnc2SCC(=O)Nc2nccs2)cc1	65*	-12	-1	-4	-1	1	1
CN1CCN(C(=S)NC(=O)/C=C/c2cccc3ccccc23)CC1	22*	11	-6	-1	-1	0	-4
